Assay results reported in publication PMC5540273 (PLoS ONE, 2017).

Tests used:
Conditions in all cases: concentration: 1 μM,replicates: in singlicate; n = 1
[1] = tested on: FYN
[2] = tested on: GAK
[3] = tested on: T1, GCN2(Kin.Dom.2,S808G)
T1 construct: gene EIF2AK4

[4] = tested on: GRK1
[5] = tested on: T2, GRK2
T2 construct: gene ADRBK1

[6] = tested on: T3, GRK3
T3 construct: gene ADRBK2

[7] = tested on: GRK4
[8] = tested on: GRK7
[9] = tested on: GSK3A
[10] = tested on: GSK3B
[11] = tested on: T4, HASPIN
T4 construct: gene GSG2

[12] = tested on: HCK
[13] = tested on: HIPK1
[14] = tested on: HIPK2
[15] = tested on: HIPK3
[16] = tested on: HIPK4
[17] = tested on: HPK1
[18] = tested on: HUNK
[19] = tested on: ICK
[20] = tested on: IGF1R
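Further: KINOMEscan kinase panel screen.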

| SMILES | %Inh [1] | %Inh [2] | %Inh [3] | %Inh [4] | %Inh [5] | %Inh [6] | %Inh [7] | %Inh [8] | %Inh [9] | %Inh [10] | %Inh [11] | %Inh [12] | %Inh [13] | %Inh [14] | %Inh [15] | %Inh [16] | %Inh [17] | %Inh [18] | %Inh [19] | %Inh [20] |
| --- | --- | --- | --- | --- | --- | --- | --- | --- | --- | --- | --- | --- | --- | --- | --- | --- | --- | --- | --- | --- |
| COc1cccc(OC)c1C(=O)Nc1cccc(-c2nn3ccccc3c2-c2ccnc(Nc3cccc(F)c3)n2)c1 [GSK361065] | 22% | 6% | 0% | 0% | 0% | 0% | 0% | 17% | 24% | 0% | 0% | 30% | 31% | 0% | 0% | 84% | 2% | 15% | 0% | 7% |
| C[C@@H]1CNc2c(sc3ccc4nc(-c5ccc(O)cc5)ccc4c23)C(=O)N1 | 4% | 0% | 12% | 41% | 0% | 0% | 28% | 24% | 9% | 0% | 48% | 35% | 41% | 46% | 21% | 0% | 6% | 5% | 0% | 0% |
| OCCn1cc(-c2cnc3nnn(Cc4ccc5ncccc5c4)c3n2)cn1 | 0% | 6% | 0% | 3% | 0% | 1% | 0% | 0% | 0% | 0% | 0% | 25% | 6% | 0% | 0% | 3% | 0% | 0% | 0% | 0% |
| Cc1nnc(-c2ccc3occ(-c4ccc(S(C)=O)cc4)c3n2)o1 (centres unmarked) | 0% | 5% | 0% | 0% | 0% | 0% | 33% | 0% | 40% | 0% | 6% | 0% | 46% | 0% | 0% | 0% | 0% | 0% | 0% | 10% |
| FC(F)(F)c1cc(Br)cc(Nc2nccc(-c3cnn4ncccc34)n2)c1 [GW810578] | 0% | 20% | 12% | 7% | 14% | 8% | 0% | 10% | 90.4% | 89% | 0% | 12% | 99.1% | 99.4% | 97.9% | 76% | 13% | 0% | 97.8% | 0% |
| NC(=O)Nc1sc(-c2ccc(F)cc2)cc1C(N)=O [GW789449] | 20% | 37% | 34% | 12% | 0% | 0% | 87% | 26% | 0% | 17% | 3% | 47% | 40% | 34% | 31% | 2% | 48% | 0% | 15% | 2% |
| N#Cc1cccc(C(=O)NC2CCN(c3ccnc(Nc4ccc(F)cc4)n3)C2)c1 (centres unmarked) [GSK1379708] | 30% | 0% | 9% | 0% | 0% | 0% | 2% | 0% | 0% | 0% | 0% | 0% | 0% | 3% | 0% | 0% | 40% | 7% | 0% | 0% |
| Nc1nccc(-c2ccc3c(N)n[nH]c3c2)n1 [GSK1034945] | 32% | 15% | 0% | 100% | 0% | 40% | 52% | 0% | 0% | 19% | 90.5% | 0% | 0% | 0% | 34% | 34% | 52% | 0% | 0% | 0% |
| CC(=O)Nc1nc2cnc(Nc3cc(NC(=O)c4cccc(CC(C)(C)C#N)c4)ccc3C)nc2s1 | 0% | 9% | 0% | 0% | 15% | 0% | 0% | 44% | 0% | 2% | 0% | 32% | 29% | 10% | 6% | 13% | 0% | 2% | 44% | 9% |
| Cc1n[nH]c2cc(Nc3ccnc(Nc4cccc(CN5CCOCC5)c4)n3)ccc12 [GW682569] | 75% | 74% | 39% | 5% | 31% | 24% | 64% | 0% | 0% | 15% | 20% | 25% | 0% | 0% | 26% | 3% | 24% | 0% | 0% | 0% |
| Cc1ccn2nc(-c3ccc(F)cc3)c(-c3ccncc3)c2c1.Cl [GW457859] | 0% | 0% | 0% | 0% | 0% | 40% | 0% | 59% | 9% | 0% | 32% | 10% | 0% | 0% | 0% | 0% | 12% | 52% | 0% | 0% |
| CNC(=O)c1ccccc1Nc1nc(Nc2cccc(CS(C)(=O)=O)c2)ncc1C.O=CO [GSK1520489] | 98.9% | 94.7% | 100% | 8% | 0% | 100% | 85% | 40% | 25% | 34% | 52% | 99.2% | 93.5% | 88% | 92.7% | 97.2% | 96.8% | 0% | 20% | 90.7% |
| CN(c1cccc(CNc2nc(Nc3ccc4c(c3)CC(=O)N4)ncc2C(F)(F)F)c1)S(C)(=O)=O | 0% | 33% | 10% | 25% | 0% | 0% | 19% | 0% | 35% | 0% | 0% | 0% | 39% | 11% | 0% | 14% | 19% | 0% | 0% | 34% |
| Cn1ccc2ncnc(Oc3ccc(NC(=O)Nc4cccc(C(F)(F)F)c4)c(F)c3)c21 | 10% | 12% | 26% | 15% | 0% | 0% | 24% | 0% | 2% | 7% | 1% | 31% | 44% | 0% | 0% | 94.3% | 48% | 0% | 0% | 4% |
| COc1cc(Nc2nccc(N3CCC(NC(=O)c4cccc(C#N)c4)C3)n2)cc(OC)c1OC (centres unmarked) [GSK1379751] | 0% | 47% | 9% | 0% | 0% | 33% | 0% | 0% | 0% | 5% | 8% | 0% | 0% | 0% | 3% | 0% | 45% | 0% | 0% | 0% |
| O=C(NOCC1CC1)c1cc(Br)c(F)c(F)c1Nc1ccc(I)cc1Cl | 0% | 0% | 10% | 30% | 0% | 0% | 0% | 0% | 33% | 0% | 0% | 8% | 20% | 0% | 0% | 0% | 14% | 8% | 0% | 0% |
